SMILES strings stand for the structures. Out of some 1,400 compounds screened, about 350 (25%) were called active. About 2% were inconclusive and are not listed. Not all results are given here. Results with a measured potency or affinity are listed apart. Unmarked numbers belong to inactive results. The rule behind the calls is not given here.

A short description of this test: C. difficile growth inhibition, confirmation, 4-point retest (AID 1224921).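 Note: plate controls were DMSO wells for no effect and levofloxacin 16 µg/mL wells for full effect.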 Conditions: Clostridioides difficile clinical isolate growth, OD600, 24 h, active compounds read low; at 30 µM unless noted.
Regarding `O=C(N[C@H]1C=C[C@@H](CC(=O)N2CCc3ccccc3C2)O[C@@H]1CO)C1CC1`, the max activity is -6.96%. On to `CC(C)C#Cc1ccc2c(c1)O[C@@H](CN(C)Cc1cccnc1)[C@H](C)CN([C@H](C)CO)S2(=O)=O`, for which the max activity was 36.4%. As for `COc1ccc(-c2ccc([C@@H]3[C@H](C#N)N(C(=O)C4CCCC4)[C@H]3CO)cc2)cc1`, the max activity was -7.24% [at 1.95 µM]. Under `C/C=C/c1cnc2c(c1)C(=O)N([C@H](C)CO)C[C@H](C)[C@H](CN(C)Cc1ccc(F)cc1)O2` stands 14.8%; under `COc1cccc(-c2ccc3c(c2)O[C@H](CN(C)Cc2ccncc2)[C@@H](C)CN([C@@H](C)CO)S3(=O)=O)c1`, 21.8% [at 35 µM]; under `CO[C@H]1CN(C)C(=O)c2cc(NC(=O)c3cccc(F)c3)ccc2OC[C@@H](C)N(C(C)=O)C[C@H]1C`, 19% [at 8 µM]. As for `CC(C)CC#Cc1ccc2c(c1)O[C@H](CN(C)Cc1cccnc1)[C@@H](C)CN([C@@H](C)CO)S2(=O)=O`, the max activity is 39.7%. `CO[C@H]1CN(C)C(=O)c2cc(NC(=O)Nc3cccc(F)c3)ccc2OC[C@@H](C)N(C)C[C@H]1C`: the max activity was -11.4% [at 1.95 µM]. For `C[C@H](CO)N1C[C@H](C)[C@@H](CN(C)Cc2cccnc2)Oc2cc(C#CC3CCCCC3)ccc2S1(=O)=O`, the max activity is 30.4%. Under `O=C(C[C@H]1C[C@@H]2c3cc(NC(=O)Nc4ccc(F)cc4)ccc3O[C@@H]2[C@H](CO)O1)NC1CCCCC1` stands 16%; under `CCCC(=O)Nc1ccc2c(c1)OC[C@@H](C)N(Cc1ccncc1)C[C@H](C)[C@H](OC)CN(C)C2=O`, 14.1%. As for `O=C(C[C@@H]1C[C@H]2c3cc(NC(=O)Nc4ccc(C(F)(F)F)cc4)ccc3O[C@H]2[C@@H](CO)O1)NC1CCCCC1`, the max activity was -15.4% [at 1.95 µM]. As for `CO[C@H]1CN(C)C(=O)c2cc(NC(=O)c3ccccc3)ccc2OC[C@H](C)N(C(=O)CN(C)C)C[C@H]1C`, the max activity is -13% [at 1.95 µM]. Under `CO[C@@H]1CN(C)C(=O)c2cc(NC(=O)c3cc(C)on3)ccc2OC[C@@H](C)N(C(C)=O)C[C@@H]1C` stands -12.6% [at 1.95 µM]; under `O=C(C[C@H]1CC[C@H]2[C@@H](COC[C@H](O)CN2Cc2cc(F)ccc2F)O1)NCc1ccc(F)cc1`, -6.27%; under `O=C(C[C@H]1CC[C@H]2[C@@H](COC[C@@H](O)CN2Cc2cc(F)ccc2F)O1)NCc1ccc(Cl)cc1`, 12.5%. As for `C[C@H](CO)N1C[C@H](C)[C@H](CN(C)C)Oc2cc(-c3ccccc3F)ccc2S1(=O)=O`, the figure is -3.75% [at 1.95 µM].

In the case of `COc1ccc(S(=O)(=O)Nc2cccc3c2O[C@@H](CN(C)S(=O)(=O)c2c(C)noc2C)[C@H](C)CN([C@H](C)CO)C3=O)cc1`, the max activity is 14.4%.

Take `Cc1ccc(-c2ccc3c(c2)O[C@@H](CN(C)Cc2ccncc2)[C@@H](C)CN([C@@H](C)CO)S3(=O)=O)cc1`: the max activity was 21.6%.

As for `CCC(=O)Nc1ccc2c(c1)OC[C@@H](C)N(CC1CCCCC1)C[C@H](C)[C@H](OC)CN(C)C2=O`, the max activity was 11.5%. Turning to `CC(C)[C@@H](C)NC(=O)N(C)C[C@@H]1OCc2ccccc2-c2ccccc2C(=O)N([C@@H](C)CO)C[C@H]1C`, the max activity was 34.8%. On to `CO[C@H]1CN(C)C(=O)c2ccc(NC(=O)C3CC3)cc2OC[C@@H](C)N(Cc2cncnc2)C[C@@H]1C`, for which the max activity was -5.55%. As to `COc1ccc(-c2ccc3n(c2=O)C[C@H]2[C@H](CO)[C@@H](C(=O)N4CCOCC4)[C@@H]3N2C)cc1`, the max activity is -4.95%. Consider `CC(C)CC#Cc1ccc2c(c1)O[C@H](CN(C)Cc1ccncc1)[C@H](C)CN([C@H](C)CO)S2(=O)=O`, for which the max activity was 19.2% [at 8 µM]. Under `C[C@H]1CN([C@@H](C)CO)C(=O)c2cc(C#CCN(C)C)cnc2O[C@@H]1CN(C)Cc1ccc(C(=O)O)cc1` stands -11.6% [at 1.95 µM].

With `O=C(Nc1ccc(Cl)c(Cl)c1)N[C@@H]1CC[C@@H](CCn2cc(C3CCCCC3)nn2)O[C@@H]1CO`, the max activity is 30.5% [at 0.5 µM]. Turning to `COc1ccccc1CNC(=O)C[C@H]1C[C@@H]2c3cc(NC(=O)NC4CCCC4)ccc3O[C@@H]2[C@@H](CO)O1`, the max activity was 12.1%. As for `C[C@@H]1CN([C@H](C)CO)S(=O)(=O)c2ccc(C#Cc3ccc(F)cc3)cc2O[C@@H]1CN(C)S(C)(=O)=O`, the figure is -24% [at 1.95 µM]; as for `CC(C)NC(=O)N(C)C[C@H]1Oc2cc(C#Cc3cccc(F)c3)ccc2S(=O)(=O)N([C@@H](C)CO)C[C@@H]1C`, 30.3%; as for `COc1cccc(C#Cc2ccc3c(c2)O[C@@H](CN(C)C)[C@H](C)CN([C@@H](C)CO)S3(=O)=O)c1`, 41.9%.

With `C[C@H](CO)N1C[C@H](C)[C@@H](CN(C)C)Oc2cc(C#Cc3ccc(F)cc3)ccc2S1(=O)=O`, the max activity is 18.3%. Under `COc1cccc(C#Cc2ccc3c(c2)O[C@H](CN(C)C)[C@@H](C)CN([C@H](C)CO)S3(=O)=O)c1` stands 8.78%; under `COc1cccc(C#Cc2ccc3c(c2)O[C@H](CN(C)C)[C@H](C)CN([C@@H](C)CO)S3(=O)=O)c1`, -8.62% [at 1.95 µM]. As for `C[C@H]1CN([C@@H](C)CO)S(=O)(=O)c2ccc(C#Cc3ccccc3F)cc2O[C@@H]1CN(C)C`, the figure is 20.5%; as for `C[C@@H]1CN([C@@H](C)CO)S(=O)(=O)c2ccc(C#Cc3cccc(F)c3)cc2O[C@@H]1CN(C)C`, 8.04%; as for `CCCN1C[C@@H](C)[C@@H](OC)CN(C)C(=O)c2cc(NC(=O)CC)ccc2OC[C@@H]1C`, 8.06%.

Turning to `C[C@H](CO)N1C[C@H](C)[C@H](CN(C)C(=O)Nc2cccc(F)c2)Oc2cc(C#CC3(O)CCCC3)ccc2S1(=O)=O`, the max activity is 50.2%. Take `Cc1ccc(-c2ccc3c(c2)O[C@H](CN(C)Cc2cccnc2)[C@@H](C)CN([C@@H](C)CO)S3(=O)=O)cc1`: the max activity was 36.5%.

As for `CO[C@H]1CN(C)C(=O)c2ccc(NC(=O)c3cccc(F)c3)cc2OC[C@H](C)N(C(C)=O)C[C@@H]1C`, the max activity was -20.5%. As for `COc1ccc(S(=O)(=O)N(C)C[C@@H]2Oc3ncc(-c4ccc(F)cc4)cc3C(=O)N([C@H](C)CO)C[C@@H]2C)cc1`, the figure is -7.45%; as for `C[C@H](C(=O)N(C)C[C@H]1OCc2ccccc2-c2ccccc2C(=O)N([C@@H](C)CO)C[C@@H]1C)c1ccccc1`, -4.71% [at 0.5 µM]; as for `C[C@@H]1CN([C@H](C)CO)C(=O)c2cc(C#CCN(C)C)cnc2O[C@H]1CN(C)Cc1ccccc1F`, 24.5%. For the molecule `COc1ccc(C#Cc2ccc3c(c2)[C@]2(C(=O)N3)[C@H](C(N)=O)[C@H]3C(=O)O[C@H](c4ccccc4)[C@H](c4ccccc4)N3[C@@H]2c2ccc(O)cc2)cc1`, the max activity was 23.8%.

On to `NC(=O)[C@H]1[C@@H]2C(=O)O[C@@H](c3ccccc3)[C@@H](c3ccccc3)N2[C@@H](c2ccccc2OCCO)[C@]12C(=O)Nc1ccc(C#CC3(O)CCCCCC3)cc12`, for which the max activity was 16.8% [at 8 µM]. Under `CC(=O)N(C)C[C@@H]1Oc2ncc(C#Cc3ccc(F)cc3)cc2C(=O)N([C@H](C)CO)C[C@@H]1C` stands 22.7%; under `C[C@H]1CN([C@@H](C)CO)C(=O)c2cc(NC(=O)Nc3cccc4ccccc34)ccc2O[C@@H]1CN(C)S(=O)(=O)c1ccccc1`, 37.2%. Under `CO[C@H]1CN(C)C(=O)c2cc(NS(C)(=O)=O)ccc2OC[C@H](C)N(Cc2ccccn2)C[C@@H]1C` stands 2.2%. As to `CO[C@H](CN(C)Cc1cc(F)ccc1F)[C@@H](C)CN(C(=O)Nc1ccc(F)cc1)[C@@H](C)CO`, the max activity is 21.5%.

`C/C=C/[C@@H](CCn1cc(CCO)nn1)[Si](C)(C)c1ccc(OC)cc1`: the max activity is -14.8% [at 0.5 µM]. As for `C[C@H](NC(=O)N(C)C[C@@H]1OCc2ccccc2-c2c(n(C)c3ccccc23)C(=O)N([C@@H](C)CO)C[C@H]1C)c1ccccc1`, the figure is 26.5% [at 8 µM]; as for `CN(C)CCCNC(=O)[C@H]1[C@H](CO)[C@H]2Cn3c(ccc(-c4cccc(F)c4)c3=O)[C@@H]1N2C`, -8.59%; as for `CNC[C@H]1Oc2cc(-c3ccccc3F)ccc2S(=O)(=O)N([C@H](C)CO)C[C@@H]1C`, 14%. As for `Cc1ccccc1-c1ccc2c(c1)O[C@@H](CN(C)Cc1ccncc1)[C@@H](C)CN([C@@H](C)CO)S2(=O)=O`, the figure is 40.4%; as for `C/C=C/c1cnc2c(c1)C(=O)N([C@@H](C)CO)C[C@@H](C)[C@@H](CN(C)Cc1ccc(F)cc1)O2`, 19.7%; as for `C[C@H](CO)N1C[C@H](C)[C@H](CN(C)Cc2ccc(C(=O)O)cc2)Oc2ncc(C#CCN(C)C)cc2C1=O`, -7.61% [at 8 µM]. Under `CO[C@@H]1CN(C)C(=O)c2ccc(NC(=O)c3nc4ccccc4s3)cc2OC[C@H](C)N(Cc2cccnc2)C[C@@H]1C` stands -17.1% [at 1.95 µM]; under `CCCN1C[C@H](C)[C@@H](OC)CN(C)C(=O)c2cc(NC(=O)CC)ccc2OC[C@H]1C`, -10.4% [at 0.5 µM].

Consider `Cc1ccc(-c2ccc3c(c2)O[C@H](CN(C)Cc2ccncc2)[C@@H](C)CN([C@H](C)CO)S3(=O)=O)cc1`, for which the max activity is -11.4% [at 8 µM]. Consider `CO[C@@H]1CN(C)C(=O)c2ccc(NC(=O)C3CC3)cc2OC[C@@H](C)N(Cc2cncnc2)C[C@@H]1C`, for which the max activity is -9.09% [at 1.95 µM].
